# An excerpt weighted towards active compounds, which were near 19% of everything screened.
# HT1080-NT tox: kills 2HG-producing HT-1080-NT fibrosarcoma cells. HT-1080-NT fibrosarcoma viability, CellTiter-Glo ATP luminescence, 48 h. Potency, µM (doses to about 46.1 µM), for the others: top-dose activity, negative = less viability, most hits filed as cytotoxic. hit rate 1.6% among 360,000. AID 686970;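 further: NT is the 2HG producing partner of a matched IDH1 knockdown line; potency means the concentration at half of the fitted maximal effect; 0% = DMSO-treated cells and -100% = media-only wells without cells; nearly all actives have a fitted effect of over 55% in size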
#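 A 48-hour cytotoxicity screen used HT-1080-NT cells plated 2 hours before compound delivery. ATP-based CellTiter-Glo luminescence measured viability, normalized to DMSO and no-cell controls.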
# HT1080 IDH1KD tx: HT-1080 IDH1 knockdown cell toxicity (counter line); HT-1080 IDH1 knockdown viability, ATP luminescence, 48 h; Potency, µM (top dose mostly 46.1 µM), for the others: at the highest dose activity, negative = toxicity, actives largely listed as cytotoxic; hit rate 2% among 360,000; AID 686971;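 further: potency means the concentration at half of the fitted maximal effect; 0% = DMSO wells and -100% = cell-free medium wells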
#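 Knockdown cells (IDH1KD HT-1080) received compounds 2 h after plating at 750 cells/well and were kept 48 h at 37 °C in 5% FBS RPMI. A CellTiter-Glo luminescence read gave % activity for curve fitting.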
# DT40 TDP1 CPT: growth inhibition of DT40 Tdp1-/-;hTDP1 cells with camptothecin (screen for TDP1 inhibitors) | chicken DT40 Tdp1-/-;hTDP1 cells + 20 nM CPT, ATP luminescence, 48 h | Potency, µM (highest dose often 46.2 µM), inactives show at the highest dose activity change, negative = growth inhibition, usual class: inhibitors | hit rate 12% among 420,000; further: potency means the concentration at half of the fitted maximal effect; nearly all actives have a fitted effect of over 55% in size
#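 Chicken DT40 Tdp1-/- cells complemented with human TDP1, 400 cells/well, exposed to compounds plus 20 nM camptothecin for at least 48 h at 37 C; viability read as ATP content by CellTiter-Glo luminescence.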
# IL-1B inflam inh: inflammasome signaling inhibition, IL-1 beta readout; activity change, % at 57.5 µM; THP-1 LPS/ATP IL-1B secretion, AlphaLISA, 16 h; hits give low values; hit rate 4.7% among 360,000; in the data active means activity change below about -50%; inconclusive means mostly about -30% to -49%
#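 Secreted IL-1B measured by AlphaLISA bead assay after 16 h compound exposure of THP-1 cells; compounds (final up to 57.5 uM) added 1 h before LPS (250 ng/mL) and ATP (1.25 mM) stimulation; lower signal means less secretion.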
# DT40 TDP1 no CPT: qHTS for Inhibitors of human tyrosyl-DNA phosphodiesterase 1 (TDP1): qHTS in cells in absence of CPT; DT40 Tdp1-/- hTDP1 cells, no CPT, ATP luminescence, 48 h; Potency, µM (top dose mostly 46.2 µM), inactives show at the highest dose activity change, negative = growth inhibition, most hits filed as inhibitors; hit rate 15% among 420,000; AID 686978, 2013; further: potency means the concentration at half of the fitted maximal effect; nearly all actives have a fitted effect of over 55% in size
#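 Chicken DT40 Tdp1-/- cells complemented with human TDP1, screened without camptothecin (DMSO vehicle only), 400 cells/well. Compounds pin-transferred, cells incubated at 37 °C for at least 48 hr. Growth read as ATP-dependent luminescence (CellTiter-Glo, 30 min at RT).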
# * = called active by the depositor; ? = inconclusive; . = no result shown; [ ] = remark or other dose. Unless noted, the call rests on the fitted dose curve; in most records, active means well fitted curve in the direction sought with a large enough effect; inconclusive means small, poorly fitted or top-dose-only effect, or another doubt; inactive means no such curve, though single readings can be large; an effect the other way counts as inactive or inconclusive. Unless noted, on the % scale 0 is the no-effect control and ±100 the full control effect.
SMILES,HT1080-NT tox,HT1080 IDH1KD tx,DT40 TDP1 CPT,IL-1B inflam inh,DT40 TDP1 no CPT
O=c1c2ccccc2cnn1Cc1ccc(Cl)c(Cl)c1,-17.2%,-11.1%,-6.0%,10.3,?
O=S(=O)(c1ccc2ccccc2c1)N1CCN(C(=S)Nc2ccccc2F)CC1,-4.0%,-10.3%,-1.9%,-2.7,4.1%
Cc1cccc2nc(-c3ccccc3)nc(N[C@@H](CO)c3ccccc3)c12,?,?,?,-63.2*,?
CCOc1cc(/C=C(/NC(C)=O)C(=O)O)cc(Cl)c1OCc1cccc(Br)c1,6.1%,12.3%,4.6%,-0.1,-1.7%
CCOC(=O)[C@]12CCCC=C1N(Cc1ccccc1)C(=O)[C@H](CC(=O)N1CCCCCC1)C2,12.2%,9.4%,?,-20.5,?
COc1cccc(CNC(=O)CCc2c(C)c3cc4c(C)coc4cc3oc2=O)c1,.,.,13µM*,.,16.4µM*
c1ccc(-c2nc(NC3CCCC3)c3ccccc3n2)cc1,-27.5%,-12.7%,?,-63.3*,-26.3%
CCc1nc2ccc(C(=O)Nc3cccc(NS(C)(=O)=O)c3)cn2c1N(C)C(=O)Cc1ccccc1,16.9%,0.0%,-20.6%,-87.4*,2.6%
O=C(Nc1ccc(-c2cn3c(n2)SCC3)cc1)c1ccc2ccccc2n1,-9.2%,-10.9%,16.4µM*,-18.0,?
CCN(CC)CCN(C(=O)/C=C/c1cccs1)c1nc2ccc(Cl)cc2s1,13.2%,?,?,13.2,?
Cc1c(-c2nc(-c3ccccc3F)no2)nnn1-c1cc(F)ccc1F,.,.,-5.7%,.,-8.0%
CC(C)(C)c1cc(NC(=O)Nc2ccc(Br)cc2Cl)no1,-19.8%,-16.1%,20.6µM*,-56.7*,?
Nc1c(C(=O)NCC2CCCO2)c2nc3ccccc3nc2n1/N=C/c1ccncc1 (stereo unspecified),-2.0%,7.3%,8.2µM*,0.0,1.64µM*
Cc1ccc(S(=O)(=O)N2CCOCC2)cc1C(=O)OCC(=O)c1c(N)n(C)c(=O)n(C)c1=O,-5.2%,-5.6%,?,-5.7,?
CCOC(=O)N1CCN(Cc2nc3cc(NC(=O)c4ccccc4[N+](=O)[O-])ccc3n2C(C)C)CC1,.,.,16.4µM*,.,16.4µM*
CC1=NCCN1CCNC(=O)Nc1ccc(C(C)(C)C)cc1,5.0%,21.1%,-4.8%,12.4,-23.1%
O=C1Nc2cc(C(F)(F)F)ccc2N2CCCCC12 (stereo unspecified),-2.2%,-21.2%,-2.7%,36.9,?
CC1(C(=O)N2Cc3ccccc3C2)CCN1C(=O)C1(c2ccccc2)CC1 (stereo unspecified),22.4%,1.9%,?,18.3,20.6µM*
O=c1c2sc3ccccc3c2n(Cc2cccc(F)c2)c(=O)n1Cc1ccccc1,.,.,?,.,16.4µM*
O=c1[nH]c(CSc2nc3ccccc3[nH]2)nc2c1cnn2-c1ccccc1,23.1µM*,?,25.9µM*,-66.7*,20.6µM*
O=C(NC1CCCCC1)C1c2ccccc2OCC(=O)N1Cc1ccco1 (stereo unspecified),1.8%,?,-18.6%,0.0,-15.2%
Cn1c(/C(C#N)=N/O)nc2ccccc21,9.7%,7.5%,11.6%,1.8,11.0%
COc1ccc2sc(/C=C/c3ccccc3O)[n+](C)c2c1,9.4%,6.7%,23.1µM*,?,14.6µM*
CN(C)c1ccc2c(c1)Sc1cc(N(C)C)ccc1N2C(=O)c1ccccc1,1.5%,-7.3%,?,-11.4,20.6µM*
CC1CCc2c(sc(NC(=O)c3cc(-c4cccc(Cl)c4)on3)c2C(N)=O)C1 (stereo unspecified),.,.,-8.4%,.,-4.9%
SMILES,HT1080-NT tox,HT1080 IDH1KD tx,DT40 TDP1 CPT,IL-1B inflam inh,DT40 TDP1 no CPT
Cc1cc(Cl)ccc1NC(=S)NCCC(c1ccccc1)c1ccccc1,?,?,15.8µM*,-8.3,15.8µM*
COc1ccc(C(=O)CSc2nnc(-c3cc4ccccc4cc3O)n2Cc2ccco2)cc1,?,?,20.6µM*,-66.8*,?
C=Cc1ccc(CSc2nc(-c3ccc(Cl)cc3)nc3c2Cc2c(CO)cnc(C)c2O3)cc1,.,.,8.2µM*,.,23.1µM*
Cn1c(=O)c2c(nc(NCCO)n2C)n(C)c1=O,?,15.6%,-8.8%,9.0,-10.6%
Cc1cccc(N2CCN(S(=O)(=O)c3ccc4c(c3)NC(=O)C(C)S4)CC2)c1C (stereo unspecified),?,?,20.6µM*,8.8,?
COc1cccc(CNCCc2c[nH]c3ccccc23)c1OCc1ccc(F)cc1,20.6µM*,?,18.4µM*,-61.5*,14.6µM*
OC1CCCN(c2c3c(nc4cc(-c5cccc(F)c5)nn24)CCCC3)C1 (stereo unspecified),-11.5%,-20.7%,23.1µM*,-4.8,?
CC(=O)Nc1cc(C(N)=O)c(Cl)cc1Cl,16.7%,-1.1%,-5.9%,4.5,4.4%
O=S(=O)(c1ccc2ccccc2c1)N1CCN(C(=S)Nc2ccc(F)c(Cl)c2)CC1,-21.7%,?,?,-69.0*,?
COc1ccccc1C=NN=C1c2ccccc2-c2ccccc21,7.4%,?,0.3%,17.9,-7.6%
CCc1nc(NCCN2CCOCC2)c(C#N)c2c1CCCC2,-8.6%,-7.3%,3.26µM*,-6.1,-20.3%
CNc1nc2sc3c(c2c(=O)n1C)CC(C)(C)SC3,-18.8%,-13.3%,-29.6%,13.3,?
Cc1cccc(C)c1OCC(=O)N(Cc1ccc(Cl)cc1)C1CCS(=O)(=O)C1 (stereo unspecified),-2.4%,-5.1%,?,?,?
COc1cc(C(=O)Nc2ccc(S(=O)(=O)Nc3nccc(C)n3)cc2)c([N+](=O)[O-])cc1OC,-1.2%,7.6%,29.3%,-2.8,-11.2%
C=CCNC(=S)NNc1nc(Nc2ccccc2)nc(N2CCCCC2)n1,-12.9%,4.3%,14.6µM*,-63.1*,8.2µM*
CC(C)c1ccc(NC(=O)c2snc3ccc(Cl)cc23)cc1,-24.0%,?,-93.8%,-7.6,-86.9%
O=C(CSC1=NCCS1)Nc1nc2ccccc2s1,-4.9%,?,?,-73.6*,?
Cc1cc(C)n(CCc2nc3c4ccccc4nc(N4CCN(c5ccccc5)CC4)n3n2)n1,.,.,2.91µM*,.,3.26µM*
COc1ccc(CN(C(=S)Nc2ccccc2)C2CC(=O)N(c3ccc(Cl)cc3)C2=O)cc1 (stereo unspecified),11.6µM*,?,?,-21.3,-27.9%

# Source: PubChem (National Center for Advancing Translational Sciences (NCATS))
